Sampled rows, rich in hits. Any-hit rate of the full collection: about 7.4%.
SMN2 splice enh – SMN2 splice variant enhancement | HEK293 SMN2-luciferase splicing reporter, luminescence, 30-36 h | Potency, µM (series often up to 46.1 µM), for inactives: top-dose activity change, positive = activation, actives largely listed as activators | 2.8% of 210,000 active; also: % of control where 0% means no effect; nearly all actives have a fitted effect of over 55% in size
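HEK293 cells carry an SMN2 minigene-luciferase reporter in which exon 7 inclusion puts luciferase in frame. Cells were seeded at 2000 cells/well, attached for 10-12 hours, then exposed to compounds for 30-36 hours at 37C before ONE-Glo luminescence.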
ELG1 genotoxic – genotoxicity induction in ELG1-luciferase HEK293T cells. Potency, µM (series often up to 46 µM), for the others: at the highest dose activity change, positive = activation, hits mostly activators. AID 504466. HEK293T ELG1-luciferase reporter, luminescence, 16 h. 1.3% of 330,000 active; also: % of control where 0% means no effect; nearly all actives have a fitted effect of over 60% in size
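ELG1-luciferase HEK293T cells, 2,000/well; compound pinned in; 16 hr, 37 °C, 5% CO2; ONE-Glo, 30 min RT; luminescence on CCD imager.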
p53 reactivator – re-activators of mutant p53; H1299 p53-A138V BP100-luciferase reporter, luminescence, 24 h; 0.063% of 320,000 active; Potency, µM (titrated, usually from 92.2 µM), for inactives: at the top dose activity change, positive = activation, most hits filed as activators; AID 504706; also: % of control where 0% means no effect; nearly all actives have a fitted effect of over 45% in size
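H1299 (p53-null), stable ts p53-A138V + BP100-Luc; 1000 cells/well, Opti-MEM/10% FBS; cpd 4 pt, 1:5; 24 h, 37 deg C, 5% CO2; detection reagent 10 min RT; luminescence.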
NPC1 prom act – NPC1 promoter activation; 2.4% of 320,000 active; Potency, µM (top dose mostly 9.22 µM), for inactives: at the highest dose activation, most hits filed as activators; AID 485313; Huh7 NPC1 promoter luciferase reporter, 24 h; also: % of control where 0% means no effect; nearly all actives have a fitted effect of over 60% in size
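Luciferase expression driven by the NPC1 promoter was measured in stably transfected Huh7 cells after a 24 h compound incubation, using a luciferase reagent and a luminescence read.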
FLuc modulator – inhibits or activates purified firefly luciferase, miR-21 counter-screen; Potency, µM (series often up to 57.5 µM), for the others: at the top dose activity change, negative = inhibition, hits mostly inhibitors; purified FLuc, Km substrates, luminescence inhibition; 6.9% of 360,000 active;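 also: plate controls were vehicle for no effect and reference inhibitor for full effect; nearly all actives have a fitted effect of over 55% in size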
Target sequence (P08659 whole entry, looked up): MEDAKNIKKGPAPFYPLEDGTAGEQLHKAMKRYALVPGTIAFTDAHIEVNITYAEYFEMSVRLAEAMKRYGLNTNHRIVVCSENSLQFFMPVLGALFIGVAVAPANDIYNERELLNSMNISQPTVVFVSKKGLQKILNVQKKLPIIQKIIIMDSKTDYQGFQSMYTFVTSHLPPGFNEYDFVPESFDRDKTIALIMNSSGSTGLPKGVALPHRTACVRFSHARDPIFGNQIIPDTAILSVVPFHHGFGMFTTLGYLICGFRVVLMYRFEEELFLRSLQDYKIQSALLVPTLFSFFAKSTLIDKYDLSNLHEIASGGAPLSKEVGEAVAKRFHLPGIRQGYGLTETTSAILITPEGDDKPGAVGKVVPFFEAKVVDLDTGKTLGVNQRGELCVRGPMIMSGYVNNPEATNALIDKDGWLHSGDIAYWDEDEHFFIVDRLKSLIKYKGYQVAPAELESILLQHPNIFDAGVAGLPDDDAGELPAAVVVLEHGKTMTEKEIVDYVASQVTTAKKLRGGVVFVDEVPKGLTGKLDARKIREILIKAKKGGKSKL
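Purified P. pyralis luciferase, 10 nM final, with Km-level 10 uM D-luciferin and 10 uM ATP in 50 mM Tris acetate pH 7.5, 10 mM Mg acetate, 0.01% Tween-20, 0.05% BSA; 6-point qHTS titration about 60 µM downward; luminescence read.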
Rab9 prom act – Rab9 promoter activation; Huh7 Rab9 promoter-luciferase reporter, luminescence, 24 h; Potency, µM (titrated, usually from 9.22 µM), for inactives: at the highest dose activation, negative = inhibition, most hits filed as activators; 2.8% of 320,000 active; AID 485297; also: % of control where 0% means no effect; nearly all actives have a fitted effect of over 60% in size
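Cell-based reporter: Huh7 stable for Rab9 promoter-driven luciferase, plated in reduced-serum medium with 10% FBS at 1500 cells/well, compound-treated 24 h at 37 °C, luminescence read after 10 min reagent.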
* hit, by the source's call; ? = inconclusive; . = not tested or not shown; ! = repeats disagree; [ ] = remark or other dose. Calls follow the shape of the dose curve; as a rule, active = well fitted curve in the direction sought with a large enough effect; inconclusive = small, poorly fitted or top-dose-only effect, or another doubt; inactive = no such curve, though single readings can be large; an effect the other way counts as inactive or inconclusive. Potency is read from the fitted curve at half-maximal effect.

SMILES	SMN2 splice enh	ELG1 genotoxic	p53 reactivator	NPC1 prom act	FLuc modulator	Rab9 prom act
O=C(O)c1cc[c]([Hg][S]c2ncnc3nc[nH]c23)cc1	-26.7%[9.22 µM]	.	.	.	.	.
CO[C@H]1[C@H](O)[C@H](O[C@@H]2[C@H](Oc3cccc4c(O)c5c(=O)oc6ccc(C)c7c(=O)oc(c34)c5c67)O[C@@H](C)[C@H](O)[C@H]2O)O[C@@H](C)[C@@H]1O	19.1%[9.22 µM]	.	.	.	.	.
COc1ccc(C(=O)CCNc2ccc(F)cc2)cc1	.	?	15.0%	?	?	2.82µM*
CC(=O)Nc1ccccc1C(=O)OCC(=O)c1ccc2c(c1)OCCO2	.	11.0%	?	?	0.757µM*	3.55µM*
COc1cccc(OCc2cc(C(=O)N3C[C@H]4C[C@@H](C3)c3cccc(=O)n3C4)no2)c1	.	18.3µM*	.	3.16µM*	16.9µM*	3.98µM*
N=C1c2ccccc2CN1CC(=O)c1ccccc1	11.2µM*	?	?	5.8%	15.1µM*	?
CN(C)C(=O)Oc1cccc(NC(=O)c2ccccc2C(F)(F)F)c1	.	-1.2%	-3.3%	-1.2%	-2.2%	-2.2%
C[C@@]12CC[C@H]3[C@H](CCC4=CC(=O)CC[C@H]43)[C@H]1CC[C@H]2OC1(O)C(=O)c2ccccc2C1=O	5.9%[9.22 µM]	.	.	.	.	.
CN(C)c1ccc(NC(=O)Oc2ccccc2)cc1	-1.9%	?	?	1.1%	3.01µM*	10.7%
c1ccc(CN2CCc3nc4ccccc4cc3C2)cc1	.	?	?	?	12µM*	?
CC(=O)c1ccc(NC(=O)c2cc(CC(C)C)on2)cc1	-0.2%	18.4µM*	6.0%	5.0%	?	0.3%
COc1ccc(/C=N/N=C(/N)N[N+](=O)[O-])c(OC)c1	-4.6%	13.2%	?	8.4%	?	8.7%
O=C(Nc1cccc(Cl)c1)OC1CN2CCC1CC2 (centres undefined)	.	-14.0%	8.2%	19.2%	13.5µM*	17.8%
O=C1/C(=C/c2ccc(F)cc2)Oc2cc(OC(=O)N3CCOCC3)ccc21	.	4.1%	2.2%	26.8%	5.36µM*	21.9%
CC(C)[C@]1(O)[C@@H](OC(=O)c2ccc[nH]2)[C@]2(O)[C@@]3(C)C[C@@]4(O)O[C@@]5([C@H](O)[C@@H](C)CC[C@]35O)[C@]2(O)[C@]41C	-1.8%[9.22 µM]	.	.	.	.	.
CCN(CC)C(=O)c1ccc(NC(=O)c2c(C)noc2C)cc1	.	4.9%	21.3%	-0.5%	3.1%	-1.9%
CC(=O)Nc1ccc(NC(=O)Oc2ccccc2)cc1	2.0%	2.4%	8.7%	-3.8%	?	-1.3%
O=C(Nc1ccc(Cl)cc1)OC1CN2CCC1CC2 (centres undefined)	.	?	-3.9%	?	15.1µM*	?
N/C(=N\N=C/c1ccc(-c2ccc(O)c(C(=O)O)c2)o1)N[N+](=O)[O-]	1.1%	1.5%	3.0%	-3.7%	26.9µM*	5.9%
Cc1ccc2ccccc2c1C	-1.4%	.	.	.	.	.
Oc1c(Cl)c(Cl)c(Cl)c(Cl)c1Cl (tested in a mixture with another compound)	-16.2%[9.22 µM]	.	.	.	.	.
CCC12CCN(CC3CC3)CC1Oc1c(C)cccc12 (centres undefined)	.	.	.	.	3.9%	.
CCN(CC)C(=O)c1ccc(NC(=O)Nc2ccccc2F)cc1	2.82µM*	?	-6.5%	0.316µM*	1.51µM*	?
CNC(=O)c1cccn(Cc2ccc(C(F)(F)F)cc2)c1=O	-8.2%	18.3µM*	-1.7%	-14.2%	-0.3%	14.5%
Cc1ccc(NC(=O)OC(C)CNC(=O)Oc2cccc(C)c2)cc1 (centres undefined)	-3.0%	-11.8%	21.3%	16.2%	23.9µM*	25.1%
SMILES	SMN2 splice enh	ELG1 genotoxic	p53 reactivator	NPC1 prom act	FLuc modulator	Rab9 prom act
C[C@@H](O)CN(CCN(C[C@@H](C)O)C[C@@H](C)O)C[C@@H](C)O.O=[N+]([O-])O.[Cu]	-14.0%[9.22 µM]	.	.	.	.	.
CN(C)C(=O)Oc1ccc2c(c1)O/C(=C\c1ccc(Cl)cc1)C2=O	.	?	8.9%	?	?	4.47µM*
COC(=O)Nc1cccc(OC(=O)Nc2cccc(C)c2)c1	20.5%	.	.	.	.	.
CCN(CC)C(=O)c1ccc(NC(=O)CCCSc2ccccc2)cc1	11.3%	1.5%	-1.4%	-3.3%	2.1%	-0.7%
N#CS.N=C=S.N=C=S.[Cu].[NH2-].[NH2-].[NH2-].[NH2-].c1ccc2ncccc2c1	-8.6%[9.22 µM]	.	.	.	.	.
O=C(O)C(O)(c1ccc(-c2ccccc2)cc1)c1ccc(-c2ccccc2)cc1	-9.9%[9.22 µM]	.	.	.	.	.
CNC(=O)Oc1ccc(C(=O)N2c3ccccc3NC(=O)C2C)cc1 (centres undefined)	.	0.0%	4.4%	-3.6%	2.0%	-4.4%
Cc1ccccc1N1C(=O)/C(=C/c2ccco2)C(=O)NC1=S	.	-6.0%	-6.5%	-2.2%	23.9µM*	0.8%
O=C(CSc1nnc(NC(=O)c2cccc(F)c2)s1)NCc1ccco1	.	25.9%	19.6%	?	3.38µM*	?
CN(C)C(=O)Oc1ccc2c(c1)O/C(=C\c1cccc(Cl)c1)C2=O	.	13.0%	25.1%	?	26.9µM*	?
CCOC(=O)c1sc(=NC(=O)c2ccc(C)c(C)c2)n(C)c1C	-42.2%	11.6µM*	2.9%	3.16µM*	?	2µM*
COc1ccc(C(=O)Nc2nnc(S(=O)(=O)N(CC(C)C)c3ccc(C)cc3)s2)cc1OC	.	.	.	.	8.49µM*	.
CC(=O)Nc1ccccc1C(=O)OCC(=O)Nc1ncccn1	.	9.5%	2.8%	2.6%	-0.8%	-3.1%
C=CCc1ccc(OC(=O)NC2CCCCC2)c(OC)c1	.	?	13.5%	?	10.7µM*	3.55µM*
CCOc1ccc(N2C(=O)/C(=C/c3ccco3)C(=O)NC2=S)cc1	.	-2.4%	?	-2.3%	?	-2.2%
CN(C)C(=O)Oc1ccc2c(c1)O/C(=C\c1cccc([N+](=O)[O-])c1)C2=O	.	1.2%	4.5%	0.5%	0.2%	-4.2%
Cc1onc(-c2ccccc2Cl)c1C(=O)OCC(=O)c1ccc2c(c1)OCCO2	13.1%	-8.9%	2.6%	7.1%	4.78µM*	6.7%
N=C1c2ccccc2CN1NC(=O)c1ccccc1	?	-0.9%	17.4%	8.2%	-4.0%	1.0%
Cc1cc2c(C(C)C)c(O)c(O)c(C=O)c2c(O)c1-c1c(C)cc2c(C(C)C)c(O)c(O)c(C=O)c2c1O	-91.5%	?	-11.7%	-31.2%[46.1 µM]	13.5µM*!	-40.9%[46.1 µM]
O=C(Nc1ccccc1Cl)OC1CN2CCC1CC2 (centres undefined)	.	1.5%	-4.4%	-0.8%	-6.6%	-1.6%
COc1cc2[nH]c(=O)n(Cc3ccc(C(=O)NC4CCCC4)cc3)c(=O)c2cc1OC	-3.3%	?	0.9%	-0.7%	6.5%	-1.0%
NC(CCl)=N[C@H]1CN2CCC1CC2	9.3%[9.22 µM]	.	.	.	.	.
